The structures appear in SMILES notation. Active and inactive are the calls of the source.

The nature of assay [1]: small molecules captured by biotinylated probe aFSTL3 – biochemical, small-molecule microarray, fluorescence 635/667, stem cell growth factor project, primary screen (AID 1064).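 Also: measures binding of the biotinylated anti-FSTL3 antibody to printed compounds.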 As to conditions: higher = more signal.
Assay [2] in a line: binders from COS7 lysate, DM2A8 probe, primary screen, torsin A project, cell lysate, small-molecule microarray, fluorescence 635/667 (AID 1065). Particulars: higher = more signal, COS7 lysate expressing mutant human TOR1A.
Assay [3] is described as follows: small molecules captured by biotinylated probe aFGF2 – biochemical, small-molecule microarray, fluorescence 635/667, stem cell growth factor project, primary screen (AID 1067).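 Also: measures binding of biotinylated aFGF2 protein to printed compounds on slides; z-score merges feature fluorescence and signal-to-noise across triplicate slides.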 Particulars: higher = more signal.
A short description of assay [4]: small molecules captured by biotinylated probe aFGF10 – biochemical, small-molecule microarray, fluorescence 635/667, stem cell growth factor project, primary screen (AID 1071).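 Also: score merges 667 nm spot intensity and signal to noise from triplicate slides.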 As to conditions: higher = more signal.
The target in assay [5] is Neurogenic locus notch homolog protein 2 (Homo sapiens) (UniProt Q04721). Description: small molecules binding Notch2 protein – biochemical, small-molecule microarray, 635 nm fluorescence, stem cell growth factors, primary screen (AID 1073). Particulars: higher = more signal.
In assay [6] the target is Pro-neuregulin-1, membrane-bound isoform (Homo sapiens) (UniProt Q02297). In words: small molecules binding neuregulin-1 protein – biochemical, small-molecule microarray, fluorescence 635/667, psychiatric disease protein project, primary screen (AID 1075).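 Also: score combines 667 nm spot fluorescence with signal to noise.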 As to conditions: NRG1 binding, 635 nm fluorescence, higher = more signal.
Assay [7] deals with Neuregulin-1 EGF-like domain. In words: small molecules binding NRG1 EGF domain – biochemical, small-molecule microarray, 635 nm fluorescence, primary screen (AID 1081).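 Also: binding of the protein to compounds printed on small-molecule microarray slides.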 Particulars: higher = more signal.
A short description of assay [8]: FRG1 expression reporter modulators in myotubes – cell-based, C2C12 myotubes, firefly/Renilla luciferase, luminescence, FRG1 inhibition for FSHD, primary screen (AID 1084). As to conditions: FRG1 promoter luciferase, higher = more signal, called active from +8 up or from −8 down.
Assay [9] is described as follows: small molecules captured by biotinylated probe aFST – biochemical, small-molecule microarray, fluorescence 635/667, stem cell growth factor project, primary screen (AID 1086).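 Also: score merges 667 nm fluorescence with signal-to-noise of each printed compound spot.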 Particulars: higher = more signal.
Assay [10] can be described thus: binders of probe aHhip on microarray, primary screen, stem cell growth factor project, biochemical, small-molecule microarray, fluorescence 635/667 (AID 1087).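 Also: score merges spot fluorescence at 667nm with spot signal to noise ratio.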 Particulars: higher = more signal.

Pro-neuregulin-1, membrane-bound isoform (Homo sapiens), sequence (Q02297 whole entry, looked up, the tested form may be a part, canonical isoform): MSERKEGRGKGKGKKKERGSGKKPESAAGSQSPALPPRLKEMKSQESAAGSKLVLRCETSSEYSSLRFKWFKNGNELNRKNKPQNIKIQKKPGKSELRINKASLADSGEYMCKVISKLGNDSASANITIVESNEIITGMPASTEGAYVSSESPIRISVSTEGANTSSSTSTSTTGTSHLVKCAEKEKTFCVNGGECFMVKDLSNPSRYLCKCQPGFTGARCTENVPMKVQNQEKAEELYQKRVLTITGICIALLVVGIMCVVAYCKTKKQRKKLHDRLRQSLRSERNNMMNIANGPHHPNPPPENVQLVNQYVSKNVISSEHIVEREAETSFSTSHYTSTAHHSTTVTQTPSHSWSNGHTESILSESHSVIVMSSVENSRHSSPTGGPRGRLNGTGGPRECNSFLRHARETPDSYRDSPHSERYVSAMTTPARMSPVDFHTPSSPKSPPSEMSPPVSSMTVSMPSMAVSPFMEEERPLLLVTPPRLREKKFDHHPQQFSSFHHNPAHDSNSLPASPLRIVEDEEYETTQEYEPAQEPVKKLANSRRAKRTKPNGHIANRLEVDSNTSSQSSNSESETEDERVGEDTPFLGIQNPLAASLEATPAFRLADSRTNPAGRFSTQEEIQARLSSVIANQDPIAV
Neurogenic locus notch homolog protein 2 (Homo sapiens), sequence (Q04721 whole entry, looked up, canonical isoform): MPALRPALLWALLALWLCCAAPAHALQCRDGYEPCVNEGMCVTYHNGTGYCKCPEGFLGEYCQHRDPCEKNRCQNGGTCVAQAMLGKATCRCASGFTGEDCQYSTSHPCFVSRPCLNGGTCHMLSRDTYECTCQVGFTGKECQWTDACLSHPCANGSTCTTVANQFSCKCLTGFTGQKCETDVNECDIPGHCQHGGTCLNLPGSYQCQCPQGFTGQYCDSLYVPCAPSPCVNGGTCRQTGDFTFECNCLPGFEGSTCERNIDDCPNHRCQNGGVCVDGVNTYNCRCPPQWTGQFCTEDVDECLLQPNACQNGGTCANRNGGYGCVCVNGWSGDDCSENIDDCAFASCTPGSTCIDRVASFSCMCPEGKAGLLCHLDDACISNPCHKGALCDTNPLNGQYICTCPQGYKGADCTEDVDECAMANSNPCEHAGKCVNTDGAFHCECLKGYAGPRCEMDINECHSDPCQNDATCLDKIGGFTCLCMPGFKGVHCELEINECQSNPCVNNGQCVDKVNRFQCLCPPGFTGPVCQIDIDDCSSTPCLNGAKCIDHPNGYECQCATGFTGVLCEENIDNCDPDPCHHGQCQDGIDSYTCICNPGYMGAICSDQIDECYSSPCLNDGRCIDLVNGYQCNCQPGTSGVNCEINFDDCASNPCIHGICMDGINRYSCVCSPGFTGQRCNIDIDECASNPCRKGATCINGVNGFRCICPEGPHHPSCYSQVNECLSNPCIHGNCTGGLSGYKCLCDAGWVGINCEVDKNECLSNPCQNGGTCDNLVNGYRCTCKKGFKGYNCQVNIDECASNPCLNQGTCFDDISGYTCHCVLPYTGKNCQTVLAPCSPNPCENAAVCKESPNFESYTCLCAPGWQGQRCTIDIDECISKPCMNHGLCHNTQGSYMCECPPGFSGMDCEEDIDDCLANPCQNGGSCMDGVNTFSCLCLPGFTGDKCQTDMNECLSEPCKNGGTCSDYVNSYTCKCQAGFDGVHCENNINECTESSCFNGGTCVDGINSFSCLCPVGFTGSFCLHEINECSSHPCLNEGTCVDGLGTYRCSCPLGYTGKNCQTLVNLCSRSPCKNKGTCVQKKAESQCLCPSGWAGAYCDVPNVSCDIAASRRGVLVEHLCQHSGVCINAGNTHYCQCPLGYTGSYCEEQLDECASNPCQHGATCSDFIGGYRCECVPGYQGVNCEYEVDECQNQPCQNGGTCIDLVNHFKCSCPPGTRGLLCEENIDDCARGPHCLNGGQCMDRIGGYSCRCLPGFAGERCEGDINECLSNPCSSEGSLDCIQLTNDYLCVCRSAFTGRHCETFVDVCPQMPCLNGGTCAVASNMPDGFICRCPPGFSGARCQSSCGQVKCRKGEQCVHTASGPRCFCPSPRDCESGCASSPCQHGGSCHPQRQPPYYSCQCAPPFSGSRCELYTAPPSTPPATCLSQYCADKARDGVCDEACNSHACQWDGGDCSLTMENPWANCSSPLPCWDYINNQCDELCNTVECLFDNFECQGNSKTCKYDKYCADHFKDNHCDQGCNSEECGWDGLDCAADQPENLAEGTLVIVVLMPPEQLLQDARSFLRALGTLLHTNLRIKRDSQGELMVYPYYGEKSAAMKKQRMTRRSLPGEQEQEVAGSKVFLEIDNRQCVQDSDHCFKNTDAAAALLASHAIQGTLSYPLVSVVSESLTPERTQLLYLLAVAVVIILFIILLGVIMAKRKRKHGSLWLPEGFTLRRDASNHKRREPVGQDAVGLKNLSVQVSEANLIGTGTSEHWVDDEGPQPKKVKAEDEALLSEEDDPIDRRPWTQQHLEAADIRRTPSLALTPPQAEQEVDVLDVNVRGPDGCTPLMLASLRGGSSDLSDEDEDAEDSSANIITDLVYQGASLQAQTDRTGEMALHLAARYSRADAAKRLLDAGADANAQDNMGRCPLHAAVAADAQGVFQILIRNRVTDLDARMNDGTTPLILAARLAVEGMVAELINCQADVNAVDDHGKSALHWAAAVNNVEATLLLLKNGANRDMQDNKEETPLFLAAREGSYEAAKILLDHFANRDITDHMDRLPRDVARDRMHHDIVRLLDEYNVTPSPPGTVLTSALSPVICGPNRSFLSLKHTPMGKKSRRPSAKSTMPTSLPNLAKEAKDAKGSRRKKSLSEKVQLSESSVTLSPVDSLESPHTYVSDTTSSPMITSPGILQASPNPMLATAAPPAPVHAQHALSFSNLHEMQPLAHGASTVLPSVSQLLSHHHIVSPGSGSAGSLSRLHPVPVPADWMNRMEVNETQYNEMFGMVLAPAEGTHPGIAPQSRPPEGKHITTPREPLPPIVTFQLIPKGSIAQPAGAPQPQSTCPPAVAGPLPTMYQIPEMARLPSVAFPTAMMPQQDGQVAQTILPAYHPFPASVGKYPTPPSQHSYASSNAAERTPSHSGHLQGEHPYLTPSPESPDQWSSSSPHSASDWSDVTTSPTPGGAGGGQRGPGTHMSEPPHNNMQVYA

With `C=C(C(=O)CC[C@H](OC(=O)c1ccccc1-c1ccccc1C(=O)O)c1cccc(OCCO)c1)C(C)C`, the composite z-score in assay [1] was -0.337; in assay [2] it was -0.062; in [3], -0.109; in assay [4], 0.211; in assay [5] it was -0.275; in assay [6] it was 0.262. Further, the composite z-score in [7] is 0.0799; in assay [9], -0.224; in [10] it was -0.134. In addition, the z-score in assay [8] was -0.0752 (inactive).

`CC(C)NC(=O)[C@@]1(c2ccc([N+](=O)[O-])cc2)CC(=O)N(C2CCCCC2)[C@@H]1c1ccc(CO)cc1`: the composite z-score in [1] was -0.903; in [2] it was 1.08; in assay [3] it was 0.0584; in [4], 0.817; in assay [5], 0.261; in [6] it was 1.69. Also, the composite z-score in assay [7] is 1.35; in [9] it was -0.114; in assay [10], -0.172. Further, the z-score in assay [8] is -0.629 (inactive).

Turning to `C=CC[C@@]1(C(=O)NCCCOC)N=C(c2ccc(OCCCO)cc2)O[C@@H]1c1ccccc1N=[N+]=[N-]`, the composite z-score in assay [1] turned out to be 0.165; in [2], 0.252; in [3], 0.0442; in assay [4] it was 0.469; in [5] it was 0.798; in assay [6], 1.67. In addition, the composite z-score is 1.21 in assay [7], 1.06 in [9] and -0.0645 in [10]. Besides, in assay [8], the z-score was 2.26 (inactive).

Regarding `CCCNC(=O)[C@@H]1c2ccccc2C(=O)N(Cc2ccc(OC(F)(F)F)cc2)[C@H]1c1ccc(CO)cc1`, the composite z-score is 0.193 in assay [1]; -0.392 in assay [2]; 0.0295 in [3]; 0.0505 in assay [4]; 0.634 in [5]; 0.33 in assay [6]. For the same compound, the composite z-score in assay [7] was 1.24; in [9] it was 0.0347; in assay [10], -0.0237. Besides, the z-score in assay [8] was -1.88 (inactive).

For the compound `CC(C)N1C(=O)C[C@@](C(=O)O)(c2ccc([N+](=O)[O-])cc2)[C@H]1c1ccc(CO)cc1`, the composite z-score in [1] was 1; in [2] it was 0.208; in [3], -0.031; in assay [4] it was 0.117; in assay [5] it was -0.436; in [6], 0.425. Besides, the composite z-score in assay [7] is 1.04; in [9] it was -0.322; in assay [10], 0.0373. Further, the z-score in assay [8] was 0.161 (inactive).

As to `COc1cc(NN2C(C(O)c3cc(OC)c(OC)c(OC)c3)C=CC3C(=O)N(C)C(=O)C32)cc(OC)c1OC` (stereo not given), the composite z-score in assay [1] was -0.0324; in assay [2] it was 0.427; in assay [3], -0.0613; in assay [4], 0.899; in assay [5], 1.34; in assay [6], 1.98. The composite z-score in assay [7] is 1.23; in assay [9] it was 0.572; in assay [10] it was 0.12. Also, the z-score in assay [8] was 0.78 (inactive).

With `CCCN1C(=O)[C@]2(Cc3ccccc31)N=C(c1ccc(OCCCO)cc1)O[C@@H]2c1ccccc1`, the composite z-score in assay [1] was 0.552; in [2] it was 0.176; in [3], 0.0732; in [4] it was -0.139; in assay [5], 0.118; in assay [6], 1.3. In addition, the composite z-score was 1.23 in assay [7], 0.311 in [9] and 0.22 in assay [10]. In addition, in assay [8], the z-score is -1.9 (inactive).

Consider `COC(=O)C1(CC(C)C)C=C2C(=C(c3ccccc3)C(=O)C2C)CN1` (stereo not given), for which the composite z-score in assay [1] worked out at 1.92; in assay [2], 0.442; in assay [3], 0.669; in assay [4], 0.746; in assay [5], 1.1; in [6], 1.02. For the same compound, the composite z-score was 0.78 in [7], 1.15 in [9] and 0.935 in [10]. Besides, the z-score in [8] is 1.19 (inactive).

For the compound `COC(=O)[C@@]1(Cc2ccc(OC)cc2)[C@H]2c3cc(C(=O)N(C)C)n(Cc4ccc(OC(F)(F)F)cc4)c3C[C@H]2CN1C(=O)c1ccccc1`, the composite z-score is 0.363 in [1]; -0.468 in [2]; -0.121 in assay [3]; -0.0332 in assay [4]; 1.58 in assay [5]; 1.39 in assay [6]. Further, the values for the composite z-score in assay [7], in [9] and in [10] were 1.44, 0.575 and 0.276, respectively. Also, the z-score in assay [8] was 2.88 (inactive).

With `COC(=O)[C@]1(CCS(=O)(=O)c2ccccc2)N=C(c2ccc(OCCCO)cc2)O[C@@H]1c1ccccc1N=[N+]=[N-]`, the composite z-score in assay [1] amounted to 0.48; in [2], 0.619; in [3], 0.136; in [4], 0.898; in [5], 1.53; in assay [6] it was 1.79. Besides, the composite z-score came out at 1.37 in assay [7], 1.15 in assay [9] and 0.0102 in assay [10]. The z-score in [8] is 1.89 (inactive).

Regarding `Cc1ccc(NN2C(C(O)c3c(F)cccc3Cl)C=CC3C(=O)N(C4CCCCC4)C(=O)C32)cc1` (stereo not given), the composite z-score in assay [1] came to 1.14; in assay [2], 0.44; in [3] it was 0.0749; in [4], 0.507; in assay [5], 1.55; in [6], 1.46. For the same compound, the composite z-score in assay [7] was 1.06; in assay [9], 0.697; in assay [10], -0.254. The z-score in [8] was 0.0701 (inactive).

On to `COC(=O)[C@@]1(Cc2ccc(F)cc2)[C@H]2c3cc(C(=O)N(C)C)n(CCc4ccc(OC)c(Br)c4)c3C[C@H]2CN1C(=O)c1ccccc1`, for which the composite z-score was 0.859 in [1]; -0.694 in assay [2]; 0.361 in [3]; 0.675 in [4]; 0.716 in [5]; 0.988 in assay [6]. For the same compound, the composite z-score in assay [7] is 1.29; in assay [9], 1.48; in assay [10], 0.424. Also, in assay [8], the z-score was 3.92 (inactive).

For the compound `CCCCCCCCCC(O)C1C=CC2C(=O)N(c3ccccc3)C(=O)C2N1Nc1cc(OC)c(OC)c(OC)c1` (stereo not given), the composite z-score in assay [1] is -0.0386; in assay [2] it was -0.666; in assay [3], 0.0166; in assay [4] it was 0.23; in assay [5], 0.45; in assay [6], 0.856. Moreover, the values for the composite z-score in assay [7], in assay [9] and in [10] were 0.487, 0.199 and -0.13, respectively. Further, in assay [8], the z-score is 0.393 (inactive).

Turning to `COC(=O)C1=CC(CCCO)=CC(c2cccs2)N(Cc2cccc(OC(F)(F)F)c2)C=C1C(=O)OC` (stereo not given), the composite z-score in [1] was -0.55; in assay [2] it was 0.203; in assay [3], 0.11; in assay [4] it was 0.583; in assay [5], 1.51; in [6] it was 1.93. The values for the composite z-score in assay [7], in assay [9] and in [10] were 1.2, 1.5 and 0.0053, respectively. The z-score in assay [8] was 0.0099 (inactive).

Consider `COC(=O)[C@@H]1N=C(c2ccc(OCCCO)cc2)O[C@@H]1C`, for which the composite z-score is 0.0684 in [1]; 0.331 in assay [2]; -0.0627 in [3]; 0.509 in assay [4]; 0.108 in [5]; -0.519 in assay [6]. The composite z-score was found to be 0.155 in assay [7], 0.195 in assay [9] and 0.0139 in assay [10]. In addition, the z-score in assay [8] is 5.05 (inactive).

For the compound `C=CC[C@]1(C(=O)N2CCOCC2)COC(c2ccc(OCCCO)cc2)=N1`, the composite z-score in [1] is 0.0944; in [2], 1.47; in assay [3], 0.075; in [4] it was -0.151; in assay [5] it was 0.0759; in assay [6], 1.52. For the same compound, the composite z-score is 1.39 in [7], 0.219 in [9] and -0.249 in assay [10]. In assay [8], the z-score is 0.683 (inactive).

Turning to `Cc1ccc(C(C)CC(O)C2C=CC3C(=O)N(c4ccccc4)C(=O)C3N2Nc2ccccc2)o1` (stereo not given), the composite z-score in assay [1] was -0.172; in [2], -0.314; in [3] it was -0.087; in assay [4], 0.504; in assay [5], 1.65; in assay [6] it was 1.18. Moreover, the composite z-score was determined as 1.21 in assay [7], 1.51 in assay [9] and 0.113 in [10]. The z-score in assay [8] was -0.0963 (inactive).

The record behind these values is PubChem BioAssay.
